An excerpt weighted towards active compounds, which were near 2.2% of everything screened.
NOD2-RIPK2 inh = inhibitors of human NOD2-RIPK2 interaction. O43353. CHO BLA complementation NOD2-RIPK2, CCF4 ratio. inhibition, % at 4.98 µM. 360,000 tested, 0.38% active. AID 624267; in the data active = inhibition above about 21%
TMEM16A act = mouse TMEM16A channel activation, primary screen. Q8BHY3. HEK293 TMEM16A/YFP-H148Q/I152L, iodide quench fluorescence; hits give low values. B-score at 10 µM. 340,000 tested, 0.3% active;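 active = fluorescence-ratio B-score plate-corrected deviation score at least 3 library SD below zero, with starting fluorescence score within 5 deviations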;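 also: channel opened by trigger with iodide after compound preincubation; score built on the fluorescence ratio of max minus min over baseline; more negative score means more quench and so TMEM16A activation or potentiation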
GRK2 aptamer HTS = inhibitors of human GRK2 displacing RNA aptamer. P25098. bead flow cytometry, FAM-aptamer displacement from GRK2. inhibition of aptamer binding, % at 10 µM. 330,000 tested, 0.59% active;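 active = inhibition of aptamer binding above 40%, roughly 3 SD of noise, on plates passing a quality check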;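 also: median bead fluorescence of bound FAM aptamer so fluorescent compounds give negative values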
TLR4 MyD88 comp = inhibitors of human TLR4-MyD88 binding. inhibition, % at 8.4 µM. HeLa CL3-4 TLR4/MyD88 BLA complementation, FRET ratio. AID 861. 200,000 tested, 0.18% active; in the data active = inhibition above about 25%
ANO1 block = blocks the mouse calcium-activated chloride channel TMEM16A | Q8BHY3 | HEK293 TMEM16A/YFP iodide influx fluorescence, ionomycin | normalized B-score (activity score, 25-100; higher = stronger inhibition) at 10 µM | 310,000 tested, 1.2% active;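 active = ratio plate-corrected score three or more library SD toward inhibition, starting fluorescence score within five deviations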;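 also: score derived from kinetic fluorescence span divided by baseline fluorescence per well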
TLR9-MyD88 block = inhibitors of human TLR9-MyD88 binding; Q9NR96+Q99836; 340,000 tested, 0.21% active; CHO BLA complementation TLR9-MyD88, CCF4 FRET ratio; inhibition, % at 4.98 µM; AID 504734;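 active = inhibition above the mean over all tested compounds plus 3 SD, cut at about 21% in these data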
GRK2 inh confirm = confirmation of human GRK2 inhibitors displacing RNA aptamer. shares compounds with GRK2 aptamer HTS. bead-bound GRK2, FAM-aptamer displacement, flow cytometry. aptamer displacement, % at 10 µM. 2,000 tested, 4% active;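 active = aptamer displacement above 40%, near three times the noise of non-fluorescent compounds, on plates passing quality checks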;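 also: negative values mostly reflect intrinsic compound fluorescence rather than true enhancement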
FAM quench CP1 = aptamer fluorescence quenching in GRK2 counter-screen. shares compounds with GRK2 aptamer HTS. Carboxyfluorescein RNA aptamer on beads, flow cytometry quenching; hits give low values. fluorescence response (% of DMSO), % at 10 µM. 2,000 tested, under 10 active. AID 504580;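 active = compounds that quench the bead-bound fluorescent RNA probe, cutting fluorescence to under half of the solvent control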;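 also: counterscreen run without GRK2 so only probe quenching by compound is measured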
Numbers stand for hits; . = inactive; / = no result given.

SMILES	NOD2-RIPK2 inh	TMEM16A act	GRK2 aptamer HTS	TLR4 MyD88 comp	ANO1 block	TLR9-MyD88 block	GRK2 inh confirm	FAM quench CP1
COc1ccc(N(C(=O)c2ccco2)C(C(=O)NC2CCCC2)c2ccncc2)cc1 (stereo unspecified)	.	.	83	/	.	.	.	.
CCC1=C(OC(=O)N(CC)CC)N2C(=O)OC(=NCCc3c[nH]c4ccccc34)[C@]2(Cc2ccccc2)[C@H]2C1=CC[C@H]1C(=O)N(CC(=O)OC)C(=O)[C@H]12	.	.	.	/	.	.	/	/
O=C(c1ccc(F)cc1)n1ccc(-c2cnc(-c3ccccc3)s2)n1	.	.	.	.	.	.	/	/
O=C(c1ccccn1)C1CCCN(Cc2cn[nH]c2-c2cc3ccccc3o2)C1 (stereo unspecified)	.	.	90	.	.	.	.	.
Cc1ccc2nc(-c3ccccn3)c(Nc3ccccc3C)n2c1	.	.	84	.	.	.	.	.
CC(C)Cc1csc(NC(=O)C(C)C)c1C(=O)O	.	.	.	/	.	.	/	/
OC[C@@H]1CN(Cc2ccc3c(c2)OCO3)C[C@H](n2cnc3c(NCc4ccc(F)cc4)ncnc32)O1	.	/	/	/	/	/	/	/
Cc1ccccc1-c1nc(CN2CCCC(C(=O)NCCCN3CCOCC3)C2)c(C)o1 (stereo unspecified)	.	.	.	.	.	.	/	/
Cc1ccc(-c2cc(C(=O)N/N=C/c3ccco3)[nH]n2)cc1	.	.	87	.	.	.	.	.
OCCN(Cc1ccccc1)CC1CC2C=CC1C2 (stereo unspecified)	.	.	46	.	.	.	.	.
O=C(Nc1cccc(Cn2cccn2)c1)c1cc2c(s1)CCCC2	.	.	94	.	.	.	.	.
N#Cc1cccc(C2CC(OCCF)=CC(=O)O2)c1 (stereo unspecified)	.	/	/	/	/	/	/	/
N#Cc1ccsc1NC(=O)c1cnccn1	.	.	.	.	.	.	/	/
c1ccc(C2Nc3ccccc3Oc3ccccc32)cc1 (stereo unspecified)	.	.	52	.	.	.	.	.
CC(C)c1nnc(NC(=O)C2CCCN(C(=O)Nc3ccc(F)cc3)C2)s1 (stereo unspecified)	.	.	.	/	.	.	.	.
CN(C)CCOc1ccc2ccccc2c1	.	.	.	.	.	.	/	/
CC(=O)N(CCc1ccccc1C)Cc1cc2ccc(C)cc2[nH]c1=O	.	.	61	/	.	.	.	.
COc1cccc(C2c3[nH]c4ccccc4c3C[C@H]3C(=O)N(C4CCN(Cc5ccccc5)CC4)CC(=O)N23)c1 (stereo partly specified)	.	.	.	/	.	.	.	.
COc1cccc(NC(=O)C(c2ccccc2)N2CCN(CC(=O)N3CCOCC3)CC2)c1 (stereo unspecified)	.	.	.	/	/	.	/	/
C=C1C(=O)[C@]23C[C@H]1CC[C@H]2[C@]1(C)[C@@H](OC(C)=O)CC[C@@](C)(C(=O)O)[C@H]1C[C@@H]3O	.	/	/	/	/	/	/	/
CCC(C(=O)N1CCN(C(=O)c2ccco2)CC1)n1sc2ccccc2c1=O (stereo unspecified)	.	.	.	/	.	.	/	/
COc1ccc(S(=O)(=O)NCc2ccc(C(=O)N3CCN(Cc4ccccc4)CC3)cc2)cc1	.	.	.	/	.	.	/	/
O=C(CSc1n[nH]c(-c2ccccc2O)n1)N1CCCc2ccccc21	.	.	.	.	.	.	/	/
COc1ccc(CNC(=O)C2CCCN(Cc3nc(-c4cccc(C)c4)oc3C)C2)cc1 (stereo unspecified)	.	.	.	.	.	.	.	.
O=C(OCc1ccccc1Cl)c1cccnc1Cl	.	.	.	.	.	.	/	/
SMILES	NOD2-RIPK2 inh	TMEM16A act	GRK2 aptamer HTS	TLR4 MyD88 comp	ANO1 block	TLR9-MyD88 block	GRK2 inh confirm	FAM quench CP1
Cc1cc(C)cc(NC(=O)C2CCN(S(C)(=O)=O)CC2)c1	.	.	.	/	.	.	/	/
O=C1NC(=O)/C(=C\c2ccc(Br)o2)S1	.	.	90	/	.	.	.	.
Cc1ccc(S(=O)(=O)N2CCN(c3ccnc4cc(Cl)ccc34)CC2)cc1C	.	.	.	.	.	.	/	/
Cc1nn(CC(=O)NC2CCC(C)CC2)c(C)c1[N+](=O)[O-] (stereo unspecified)	.	.	.	/	/	.	/	/
CNC(=O)c1ccc2cc(OC)c(OC)cc2c1	.	/	/	/	/	.	/	/
COc1ccc2cc(C(=O)N/N=C/c3sc4ccccc4c3O)ccc2c1	.	.	.	.	.	.	/	/
O=C(NC1CCCCC1)c1cc(C2CC2)nn1-c1ccccc1	.	.	89	/	/	.	.	.
CCN1C(=O)[C@H]2[C@H]3CN=C(SCc4ccc(C)cc4)N3[C@@](Cc3ccccc3)(C(=O)OC)[C@H]2C1=O	.	/	.	/	/	.	/	/
CCCN(C(=O)c1ccc(N2CCCC2=O)cc1)c1c(N)n(Cc2ccccc2)c(=O)[nH]c1=O	.	.	.	/	.	.	.	.
CN(C)CCNC(=O)c1c(NC(=O)c2ccccc2)sc2c1CCCC2	.	.	.	/	.	.	/	/
Cc1oc(-c2ccc(Cl)cc2)nc1CN1CCCC(C(=O)NCc2ccco2)C1 (stereo unspecified)	.	.	.	.	.	.	.	.
CCN(CC)CCCN(C(=O)c1ccco1)c1nc(-c2ccc(C)cc2)cs1	.	.	59	.	.	.	.	.
COc1ccc(Cc2c(C(C)(C)C)nc3c(C)cc(Br)cn23)c(C)c1	.	/	/	/	/	/	/	/
O=C(CC1(O)C(=O)Nc2ccc(Br)cc21)c1ccccc1 (stereo unspecified)	.	/	/	/	/	.	/	/
Cc1nn(C)c(C)c1C(C)NC(=O)c1cc(COc2cncc(Cl)c2)on1 (stereo unspecified)	.	.	83	/	.	.	.	.
Cc1ccc(C2=Nc3ccccc3N=C(c3ccco3)C2)c(O)c1	.	.	.	.	.	.	/	/
CCN(CC)CCCN(C(=O)c1ccco1)c1nc(-c2ccc(Cl)cc2)cs1	.	.	66	/	.	.	.	.
COc1ccc(OCC(=O)N2CCc3c([nH]c4ccccc34)C2c2ccccn2)cc1 (stereo unspecified)	.	.	.	.	.	.	/	/
CC(C)(C)CC(=O)NC(=S)NCCc1ccccc1	.	.	80.0	.	.	.	.	.
CSc1ccc(CN2CCN(C(C)C)C(CCO)C2)cc1 (stereo unspecified)	.	.	91	.	.	.	.	.

Screening results from PubChem.
